14-3-3g Raf – 14-3-3 gamma protein interaction modulation | FP, 14-3-3gamma / TMR-pS259-Raf peptide binding | inhibition, % at 40 µM | 160,000 tested, 0.19% active | AID 422; in the data active = inhibition above about 30%;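 note: 0% = protein plus tracer without compound and 100% = blank with tracer alone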
Target sequence (P61981 whole entry, looked up): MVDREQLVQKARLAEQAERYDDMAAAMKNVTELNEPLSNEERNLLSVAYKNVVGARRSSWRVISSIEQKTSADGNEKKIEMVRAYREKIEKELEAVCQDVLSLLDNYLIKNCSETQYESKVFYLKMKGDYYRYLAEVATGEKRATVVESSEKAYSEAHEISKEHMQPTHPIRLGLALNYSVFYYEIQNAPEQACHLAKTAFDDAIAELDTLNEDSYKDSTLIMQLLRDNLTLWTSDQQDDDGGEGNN
An asterisk follows results filed as active; + = active, no number; ! = not confirmed by another sample. Shown is part of a subset that was picked to be rich in hits.

SMILES | 14-3-3g Raf
COc1ccc(N=Cc2cc([N+](=O)[O-])cc(Br)c2O)cc1OC | 9
CCOc1ccc(S(=O)(=O)Nc2c(C)n(C)n(-c3ccccc3)c2=O)c2cccnc12 | 2
COc1ccccc1-n1nnnc1SCc1ccccc1 | -2
CC(C)(C)c1ccc2c(c1)C(c1ccccc1)CC(=O)O2 (stereo not given) | -3
C=CCC1C=CCC(CC=C)N1C(=O)C(F)(F)F (stereo not given) | 1
COc1cc(Cl)c(C)cc1NC(=O)C1c2cc(OC)c(OC)cc2C(=O)N(C)C1c1ccc(OC)c(OC)c1 (stereo not given) | -6
O=C(Oc1ccc2oc(=O)sc2c1)c1ccco1 | 1
COc1ccccc1N=Cc1c(O)c(C(=O)Nc2ccccc2)cc2ccccc12 | 13
CC1CCc2c(nc3ccc4ccccc4c3c2-c2cccc(O)c2)C1 (stereo not given) | -4
CCc1ccc(C2Nc3ccccc3-c3nnc(SC)nc3O2)cc1 (stereo not given) | 149*
COC(=O)c1ccccc1NS(=O)(=O)c1ccc(S(N)(=O)=O)cc1 | -2
Cc1cccc(C(=O)Nc2ccc(NC(=O)c3ccc([N+](=O)[O-])o3)cc2)c1 | 1
Cc1ccc2c(c1)C(O)(CC(=O)c1ccc3ccccc3c1)C(=O)N2 (stereo not given) | 1
O=C(CN(Cc1ccccc1)S(=O)(=O)c1ccccc1)NCc1ccncc1 | 33*
COc1cc2c(cc1OC)C(C(=O)O)C(c1ccc(SC)cc1)N(C)C2=O (stereo not given) | -6
CCOC(=O)C1=NN(C(C)=O)C2C(=O)N(c3ccc(Cl)cc3)C(=O)C12 (stereo not given) | -6
COc1ccc(S(=O)(=O)NCCC(=O)NCc2cccs2)cc1 | -5
O=C1c2ccccc2C(=O)c2c1ccc(C(=O)N1CCCC1)c2NCCO | -244
COc1ccc(Cl)cc1NC(=O)CSc1cc(=O)n(C)c2ccccc12 | 1
CCc1ccccc1N(C)S(=O)(=O)c1ccc2[nH]cc(C(=O)NCCc3ccccc3)c(=O)c2c1 | -2
CCSc1nnc2c(n1)OC(C1CC=C(C)CC1C)Nc1ccccc1-2 (stereo not given) | -31
Cc1ccc(-n2nc3c(c2NC(=O)c2cccc([N+](=O)[O-])c2C)CSC3)c(C)c1 | 2
COc1ccc(Br)cc1C1Nc2ccc(Br)cc2-c2nnc(SC)nc2O1 (stereo not given) | -173
CCN(C(=O)Cc1c(C(=O)O)[nH]c2ccc(Cl)cc12)c1cccc(C(F)(F)F)c1 | -12
CCCSc1nnc2c(n1)OC(c1ccco1)Nc1ccccc1-2 (stereo not given) | -10
SMILES | 14-3-3g Raf
COC(=O)CN1C(c2cc(OC)c(OC)c(OC)c2)Nc2ccc(Br)cc2C1c1ccccc1Cl (stereo not given) | -6
Cc1cccc(C(=O)Nc2ccc3nc(SCC(=O)Nc4ccccc4[N+](=O)[O-])sc3c2)c1 | -32
COC(=O)c1ccccc1NC(=O)C1(S(=O)(=O)c2ccc(C)cc2)CC1 | -16
Cc1cc(OCC(=O)Nc2cccc([N+](=O)[O-])c2)cc(C)c1Cl | -3
C=CCOc1cccc(C2Nc3ccccc3-c3nnc(SCC=C)nc3O2)c1 (stereo not given) | 140*
CCOc1cc(C2Nc3ccccc3-c3nnc(SC)nc3O2)cc(Br)c1OCC (stereo not given) | -106
CCC(C)(NC(=O)Cc1cccs1)C(=O)NC1CCCCC1 (stereo not given) | -8
O=C1c2cccc3c(NCCCO)ccc(c23)C(=O)N1CCCO | +
COc1cc2c(cc1OC)C(C(=O)Nc1ccc(F)cc1)C(c1cccs1)N(C)C2=O (stereo not given) | 1
O=C(c1scc2c1CCCC2)N1CCCC1 | -6
CN(c1ccc(Br)cc1)S(=O)(=O)c1ccc2[nH]cc(C(=O)NCc3ccccn3)c(=O)c2c1 | 147*
Fc1cccc(C2C=C(c3cccs3)Nc3nnnn32)c1 (stereo not given) | 63*
CC1CCCCC1NC(=O)c1cccnc1SCc1cccc(Br)c1 (stereo not given) | -8
CCOc1cc(C2c3c(-c4ccc(OC)cc4)n[nH]c3C(=O)N2c2ccc(Br)cc2)ccc1O (stereo not given) | 4
CCOC(=O)c1cnc2ccc(OCC)cc2c1Nc1cc(C)c(Cl)cc1OC | -5
O=C(Nc1ccccc1Cl)C1(S(=O)(=O)c2ccc(Cl)cc2)CC1 | -5
COC(=O)Cn1nc2c3c(cccc31)C(=O)c1ccccc1-2 | -11
CCCc1cc(=O)oc2cc3occ(-c4ccc(Br)cc4)c3cc12 | -6
CSc1nnc2c(n1)OC(c1ccccc1O)Nc1ccccc1-2 (stereo not given) | 1
CC1=CC(C#N)(C#N)C(C#N)(C#N)C(c2ccccc2)N1 (stereo not given) | 73*
CCOC(=O)Cc1c(C)nc2c(C#N)cnn2c1C | -4
N[C@@H](Cc1ccc(O)c(O)c1)C(=O)O | -7
O=C(Cc1ccccc1)N1N=C(C2CCCCC2)CC1(O)C(F)(F)F (stereo not given) | -11
CCNc1cccc2c1C(=O)N(C)C2=O | -15
O=C(Nc1cc(C(=O)N2CCc3ccccc3C2)ccc1N1CC2CC(C1)c1cccc(=O)n1C2)c1ccncc1 (stereo not given) | -5
CCOC(=O)CN=C1CC(C)(C)CC2=C1Sc1ncnc(OC)c1N2 | 81*
Clc1ccc(CSc2nnc3c(n2)OC(c2ccncc2)Nc2ccccc2-3)cc1 (stereo not given) | -47
COc1ccc(OC)c(NC(=O)CCN2CCCC(C)C2)c1 (stereo not given) | 35*
